Results filed as inconclusive are left out. Where a call stands in place of a potency, no number is given. Unmarked numbers belong to inactive results. The source made the active and inactive calls. Calls come from the whole dose curve; as a rule, active = well fitted curve in the direction sought with a large enough effect; inconclusive = small, poorly fitted or top-dose-only effect, or another doubt; inactive = no such curve, though single readings can be large; an effect the other way counts as inactive or inconclusive.
Tests used:
[1] = molecular target: Aldehyde dehydrogenase, mitochondrial (Homo sapiens) (UniProt P05091); assay: qHTS for Inhibitors of the Aldehyde Dehydrogenase Family (ALDH2) Primary screen (AID 2061308); note: nearly all actives have a fitted effect of over 55% in size
[2] = molecular target: Retinaldehyde dehydrogenase 3 (Homo sapiens) (UniProt P47895); assay: qHTS for Inhibitors of the Aldehyde Dehydrogenase Family (ALDH1A3) Primary screen (AID 2061315)
[3] = BET inhibitor-based combinations targeting novel dependencies in MECOM-rearranged (r) AML: SET-2 cell line (AID 2202231); settings: SET-2 AML cells viability, CellTiter-Glo luminescence, 48 h; viability: active compounds read low, series mostly up to about 46 µM; note: nearly all actives have a fitted effect of over 35% in size
In short: (§1)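 Here, 11-point titrations of each agent were applied to 500 seeded cells and incubated 48 hr; CellTiter-Glo signal, scaled against DMSO and empty wells, was integrated as AUC, then Z-scored within the individual line.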

[4] = BET inhibitor-based combinations targeting novel dependencies in MECOM-rearranged (r) AML: UCSD-AML1 cell line (AID 2202235); note: series mostly up to about 46 µM; nearly all actives have a fitted effect of over 40% in size
In short: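 Normalized to DMSO and empty-well controls, the luminescence data from CellTiter-Glo after 48 hr drug exposure were fitted across 11 concentrations. Reported metrics are area under the dose-response curve and its Z-transformed form.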

[5] = BET inhibitor-based combinations targeting novel dependencies in MECOM-rearranged (r) AML: AML-191 cell line (AID 2202236; note: nearly all actives have a fitted effect of over 35% in size)
In short: as §1

[6] = BET inhibitor-based combinations targeting novel dependencies in MECOM-rearranged (r) AML: AML-194 cell line (AID 2202237; note: nearly all actives have a fitted effect of over 40% in size)
In short: as §1

For `C[C@@]1(O)[C@H](O)[C@@H](CO)O[C@H]1n1ccc(N)nc1=O`, the Potency [1] was “inactive” and the Potency [2] was “inactive”.

In the case of `COC(=O)CC(O)CC(O)/C=C/c1c(C)ccc2c1C(OC(C)=O)CC(C)C2` (stereo not drawn), the Potency [1] is reported as “inactive” and the Potency [2] is reported as “inactive”.

With `C[C@@H]1C[C@@H](O)[C@@]2(CO)C(CO)=CCC[C@@H]2[C@@]12C[C@@H](c1ccoc1)OC2=O` the Potency [1] was “inactive” and the Potency [2] was “inactive”.

In the case of `COc1cc(CCC2=NN=C(NC(=O)c3ccc(N4C[C@@H](C)N[C@@H](C)C4)cc3)C2)cc(OC)c1`, the Potency [1] is reported as “inactive” and the Potency [2] is reported as “inactive”.

For `O=C(c1ccccc1)c1c(O)cc(O)cc1O[C@@H]1O[C@H](CO)[C@@H](O)[C@H](O)[C@H]1O`, the Potency [1] was “inactive” and the Potency [2] was “inactive”.

`O=C(O)Cc1cccc(-c2cc(CCCCCCc3ccc(O[C@H]4O[C@H](CO)[C@@H](O)[C@H](O)[C@@H]4O)c(-c4cccc(CC(=O)O)c4)c3)ccc2O[C@H]2O[C@H](CO)[C@@H](O)[C@H](O)[C@@H]2O)c1` showed an activity change, negative = inhibition [1] of -4.79% [at 0.464 µM] and an activity change, negative = inhibition [2] of -13.7% [at 0.464 µM].

With `CCNC(=O)NCCCOc1cccc(CN2CCCCC2)c1` the Potency [1] was “inactive” and the Potency [2] was “inactive”.

For `CCCC1=CC2=C(CO1)C(=O)C(C)(OC(=O)c1c(C)cc(OC)cc1O)C(O)C2` (stereo not drawn), the Potency [1] was “inactive” and the Potency [2] was “inactive”.

With `CC1CCC23COC(=O)C2=CC(O)CC3C1(C)CCc1ccoc1` (stereo not drawn) the Potency [1] was “inactive” and the Potency [2] was “inactive”.

For `CC1(C)CC2C(O)c3cocc3CC(C)(O)C2C1` (stereo not drawn), the Potency [1] was “inactive” and the Potency [2] was “inactive”.

In the case of `OC[C@@]1(O)CO[C@H](OC[C@H]2O[C@@H](OCCc3ccccc3)[C@H](O)[C@@H](O)[C@@H]2O)[C@@H]1O`, the Potency [1] is reported as “inactive” and the Potency [2] is reported as “inactive”.

For `CC1(C)SC2C(NC(=O)[C@H](C(=O)O)c3ccsc3)C(=O)N2C1C(=O)O` (stereo partly drawn), the Potency [1] was “inactive” and the Potency [2] was “inactive”.

With `CCC(C)C(=O)OC12C(OC(C)=O)C(C)C3(O)C(C=C(CO)CC4(O)C(=O)C(C)=CC43)C1C2(C)C` (stereo not drawn) the Potency [1] was “inactive” and the Potency [2] was “inactive”.

In the case of `Nc1ncnc2c1c(-c1ccc(Cl)cc1)nn2-c1cccc(-c2cnnn2Cc2cccc(-c3ccccc3)c2)c1`, the Potency [1] is reported as “inactive” and the Potency [2] is reported as “inactive”.

With `COC(=O)C1=COC(OC2OC(CO)C(O)C(O)C2O)C2C(C)C(OC(C)=O)C(OC(=O)c3ccccc3)C12` (stereo not drawn) the Potency [1] was “inactive” and the Potency [2] was “inactive”.

In the case of `OCC1=C[C@@H](O)[C@@H]2C=CO[C@@H](O[C@@H]3O[C@H](CO)[C@@H](O)[C@H](O)[C@H]3O)[C@H]12`, the Potency [1] is reported as “inactive” and the Potency [2] is reported as “inactive”.

In the case of `CC1=CC(=O)CC(C)(C)[C@@]1(O)CC[C@@H](C)O[C@@H]1O[C@H](CO)[C@@H](O)[C@H](O)[C@H]1O`, the Potency [1] is reported as “inactive” and the Potency [2] is reported as “inactive”.

In the case of `CCC(C)CC(=O)OC1C(=O)C(CO)=CC(O)C1C(C)C` (stereo not drawn), the Potency [1] is reported as “inactive” and the Potency [2] is reported as “inactive”.

For `C=C(C)C1CC2(CO)C(=CC1=O)CCC(O)C2C` (stereo not drawn), the Potency [1] was “inactive” and the Potency [2] was “inactive”.

For `COc1cc(O)c2c(c1)C1(OC2=O)C(C)=CC(=O)C1O` (stereo not drawn), the Potency [1] was “inactive” and the Potency [2] was “inactive”.

With `CC(C)c1c(O)ccc2c1CC[C@H]1C(C)(C)CCC[C@]21C` the Potency [1] was “inactive” and the Potency [2] was “inactive”.

With `Cc1c(C)n(Cc2ccc(-c3ccccc3C(=O)O)cc2)c2ccc(C(=O)N[C@@H](C)c3ccc([N+](=O)[O-])cc3)cc12` the Potency [1] was “inactive”, the Potency [2] was “inactive” and the viability [3] was 111%. The Potency [4] was “inactive”, the Potency [5] was “inactive” and the Potency [6] was “inactive”.

— PubChem BioAssay (NCATS)
